Source: PubChem BioAssay
HepG2 viability = qHTS for Inhibitors of TGF-b: Cytotox Counterscreen | HepG2 CAGA-GFP viability, ATP luminescence, 18 h | Potency, µM (series often up to 46.1 µM), for inactives: top-dose activity change, negative = cytotoxicity, hits mostly cytotoxic | 410,000 compounds, 0.76% hits | AID 588856, 2011; note: potency is the fitted concentration of half-maximal effect
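HepG2 CAGA-GFP cells (1000/well, DMEM with 1% FBS) received compound, then TGF-beta at 500 pg/mL final, and were incubated 18 hours at 37 degrees C. Viability was read by CellTiter-Glo luminescence. Media-only wells were set as complete cell-killing and DMSO as no toxicity.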
ASM inhibitor = Inhibitors of Secretory Acid Sphingomyelinase (S-ASM): qHTS | placental ASM, HMU-PC fluorogenic substrate, 60 min | Potency, µM (titrated, usually from 57.5 µM), for the others: at the highest dose activity change, negative = inhibition, hits mostly inhibitors | 340,000 compounds, 0.006% hits; note: potency is the fitted concentration of half-maximal effect
Target sequence (P17405 47-631 limits assumed): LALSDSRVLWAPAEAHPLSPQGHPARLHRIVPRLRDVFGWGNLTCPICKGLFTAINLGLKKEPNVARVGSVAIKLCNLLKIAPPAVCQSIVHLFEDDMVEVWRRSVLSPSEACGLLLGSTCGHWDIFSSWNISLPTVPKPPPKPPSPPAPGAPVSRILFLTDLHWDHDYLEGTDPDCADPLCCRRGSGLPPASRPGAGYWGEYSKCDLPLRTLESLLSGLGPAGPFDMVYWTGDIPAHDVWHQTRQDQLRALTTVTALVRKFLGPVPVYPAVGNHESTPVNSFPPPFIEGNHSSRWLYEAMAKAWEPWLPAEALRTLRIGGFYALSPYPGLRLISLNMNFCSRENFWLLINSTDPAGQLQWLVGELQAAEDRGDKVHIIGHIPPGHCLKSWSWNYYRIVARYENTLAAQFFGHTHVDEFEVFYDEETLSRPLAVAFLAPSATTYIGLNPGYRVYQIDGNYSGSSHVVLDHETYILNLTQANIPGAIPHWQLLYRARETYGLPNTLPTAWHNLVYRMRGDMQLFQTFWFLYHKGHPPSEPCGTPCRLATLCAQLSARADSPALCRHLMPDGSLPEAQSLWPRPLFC
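Fluorescence read-out (Ex 386 nm, Em 447 nm) after stopping the reaction at pH 10. Enzyme: ASM from human placenta; substrate HMU-PC0, 9 uM final; 60 min, 37 °C. Compound preincubation 10 min, ambient temperature.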
TGFb SMAD3 inh = qHTS for Inhibitors of TGF-b; HepG2 CAGA-GFP TGF-b/SMAD3 reporter, GFP fluorescence, 18 h; TGF-beta stimulated, 500 pg/mL final; 410,000 compounds, 1.2% hits; Potency, µM (titrated, usually from 46.1 µM), for the others: at the highest dose activity, negative = inhibition, most hits filed as inhibitors; note: potency is the fitted concentration of half-maximal effect; % is set by controls: 0 for no effect and ±100 for the full control effect; nearly all actives have a fitted effect of over 65% in size
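Read-out: total well GFP (ex488/em500-530) summed from mean per-cell fluorescence. Cells: HEPG2 CAGA-GFP, 1% FBS DMEM, 18 h at 37 degrees C with 500 pg/mL final TGF-beta. Unstimulated wells served as the full-inhibition control; stimulated DMSO wells = 0%.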
TDP1 cell CPT = qHTS for Inhibitors of human tyrosyl-DNA phosphodiesterase 1 (TDP1): qHTS in cells in presence of CPT | chicken DT40 Tdp1-/-;hTDP1 cells + 20 nM CPT, ATP luminescence, 48 h | Potency, µM (top dose mostly 46.2 µM), for the others: at the highest dose activity change, negative = growth inhibition, actives largely listed as inhibitors | 420,000 compounds, 12% hits; note: potency is the fitted concentration of half-maximal effect; % is set by controls: 0 for no effect and ±100 for the full control effect; nearly all actives have a fitted effect of over 55% in size
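Cell growth measured by CellTiter-Glo luminescence after a minimum 48 h, 37 C compound exposure with 20 nM CPT in Tdp1-knockout DT40 cells stably expressing hTDP1, seeded 400/well; qHTS titration format.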
TDP1 cell noCPT = qHTS for Inhibitors of human tyrosyl-DNA phosphodiesterase 1 (TDP1): qHTS in cells in absence of CPT. AID 686978, 2013. DT40 Tdp1-/- hTDP1 cells, no CPT, ATP luminescence, 48 h. Potency, µM (top dose mostly 46.2 µM), inactives show top-dose activity change, negative = growth inhibition, usual class: inhibitors. 420,000 compounds, 15% hits; note: potency is the fitted concentration of half-maximal effect; % is set by controls: 0 for no effect and ±100 for the full control effect; nearly all actives have a fitted effect of over 55% in size
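Seeded 400 DT40-hTDP1 cells/well (vehicle DMSO, no 20 nM CPT); pinned compounds; ≥48 hr at 37 °C; CellTiter-Glo luminescence as viability measure.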
IL1B secr inh = qHTS for Inhibitors of Inflammasome Signaling: IL-1-beta AlphaLISA Primary Screen; THP-1 LPS/ATP IL-1B secretion, AlphaLISA, 16 h; hits give low values; AID 743279, 2014; 360,000 compounds, 4.7% hits; activity change, % at 57.5 µM; in the data active = activity change below about -50%; inconclusive = mostly about -30% to -49%; note: % is set by controls: 0 for no effect and ±100 for the full control effect
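Secreted IL-1B measured by AlphaLISA bead assay after 16 h compound exposure of THP-1 cells; compounds (final up to 57.5 uM) added 1 h before LPS (250 ng/mL) and ATP (1.25 mM) stimulation; lower signal means less secretion.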
Active calls of the source: *; i = inactive; ? = inconclusive; . = no result given. In the library only some 19% were active in any assay of this set; here they are far more common. Unless noted, calls come from the whole dose curve; as a rule, active = well fitted curve in the direction sought with a large enough effect; inconclusive = small, poorly fitted or top-dose-only effect, or another doubt; inactive = no such curve, though single readings can be large; an effect the other way counts as inactive or inconclusive.

SMILES	HepG2 viability	ASM inhibitor	TGFb SMAD3 inh	TDP1 cell CPT	TDP1 cell noCPT	IL1B secr inh
CCC1COC(c2cccn2Cc2ccccc2Cl)=N1 (stereo not drawn)	-0.8%	1.5%	-10.8%	-5.5%	-2.7%	13.6
COC(=O)C1CCN(Cc2ccc3c(c2)CN(C(=O)C(C)N2CCOCC2)CCO3)CC1 (stereo not drawn)	.	.	.	13.8%	-0.7%	.
Cc1ccc(OC2CCN(C(=O)C3CCC(=O)N(C4CC4)C3)CC2)cc1 (stereo not drawn)	0.4%	-1.2%	-6.5%	-3.9%	-3.6%	-5.4
Fc1ccc2[nH]c3c(c2c1)CN(C(=S)NCc1ccccc1)CC3	-30.7%	-15.2%	?	-17.8%	?	-89.4*
CC(C)=CCC/C(C)=C/CNC(=O)C[C@H]1C[C@H](C(=O)N(C(C)C)C(C)C)[C@@]2(C)c3[nH]c4cc(CCC(=O)N(C)C)ccc4c3CCN2C1=O	-97.7%	-5.5%	?	10.3µM*	9.2µM*	-66.8*
Cc1cc(N/N=C/c2ccc(N(C)C)cc2)c2ccccc2n1	-9.3%	i	-17.2%	0.7%	?	-15.0
COc1cc(CC2C(=O)OCC2C(=O)c2ccc3c(c2)OCO3)cc(OC)c1OC (stereo not drawn)	2.6%	0.7%	-1.8%	0.6%	5.9%	26.8
Cc1cc(C)nc(N2CCC(C(=O)NCCc3ccc(F)cc3)CC2)n1	-7.8%	6.5%	-7.3%	16.4µM*	9.2µM*	41.6
Cc1cc(Br)ccc1NC(=O)CN1C(=O)C2C3CC(c4ccccc4)C(C3)C2C1=O (stereo not drawn)	-8.9%	?	-14.3%	?	16.4µM*	?
CC(=O)Nc1ccc(NC(=O)C2CC(=O)N(c3cccc(Cl)c3)C2)cc1 (stereo not drawn)	3.0%	1.9%	7.8%	?	?	23.2
COn1c(-c2ccc(Cl)cc2)nc2ncccc21	4.0%	43.3%	-16.4%	-3.1%	?	10.7
CC1CC(C)C[N+](=C2C=C(N3CCCC3)CC(C)(C)C2)C1 (stereo not drawn)	-45.6%	-0.4%	?	0.206µM*	0.0082µM*	?
COc1ccc(/C=N/NC(=O)c2cccc(NC(=O)c3ccccc3Cl)c2)cc1	7.3%	-8.1%	-29.8%	3.66µM*	4.61µM*	88.4
COc1ncnc2c1ncn2CCCNCc1ccc2c(c1)OCO2	0.3%	.	11.6%	-13.6%	-0.7%	2.0
Nc1ccc(C(=O)c2cccs2)cn1	7.5%	-1.6%	-4.5%	-0.8%	3.8%	-5.2
Cc1cccc(C)c1NC(=O)CSc1nc2ccccc2c2nc(CCc3c(C)n[nH]c3C)nn12	-2.5%	.	8.2%	-17.1%	-29.3%	.
CCOC(=O)c1ccc(NC(=O)CSC2=NN3CCCC(=O)N=C3S2)cc1	13.9%	1.6%	18.3%	20.6µM*	?	31.9
COc1ccc(-c2cc(C)no2)cc1S(=O)(=O)NC(C)C	-23.0%	.	-22.0%	-6.3%	-4.5%	.
O=C(NCC1CCN(Cc2ccccc2F)CC1)C1CCCN(c2ncnc3c2nc2n3CCCCC2)C1 (stereo not drawn)	-19.3%	1.5%	-12.4%	?	-6.6%	?
COc1ccc(CNC(=O)Cc2ccc(NC(=O)N3CCCCc4ccccc43)cc2)cc1	0.9%	.	9.5%	?	23.1µM*	.
CCCCCCn1c(CN2CCCCC2CC)nc2c1c(=O)n(C)c(=O)n2C (stereo not drawn)	-16.2%	3.8%	2.5%	23.1µM*	13µM*	23.4
Cc1cc(C)c2nc(-c3cccc(Cl)c3)c(C)c(C(=O)N3CCOCC3)c2c1	-2.9%	-6.0%	-18.8%	?	?	-82.3*
CC1CCC(C(C)C)C(OC(=O)CSc2nccc(=O)[nH]2)C1 (stereo not drawn)	-34.6%	-0.7%	6.1%	?	-26.8%	-5.7
CN(C)c1ccc(-c2nc3cnccn3c2Nc2cccc(C(F)(F)F)c2)cc1	-5.2%	.	-22.8%	25.9µM*	?	.
CCc1cccc2c(C(=O)COC(=O)[C@@H]3CC(O)CN3S(=O)(=O)c3ccccc3[N+](=O)[O-])c[nH]c12 (stereo partly drawn)	-1.7%	-6.8%	-0.5%	23.1µM*	20.6µM*	-76.4*
SMILES	HepG2 viability	ASM inhibitor	TGFb SMAD3 inh	TDP1 cell CPT	TDP1 cell noCPT	IL1B secr inh
COc1ccc(OC)c(CCNC(=O)c2cnn(-c3ccccc3Cl)c2C2CCN(C(=O)OC(C)(C)C)CC2)c1	-18.4%	.	10µM*	18.4µM*	13µM*	.
CCn1cc(/C=C(\NC(=O)c2ccc(OC)cc2)C(=O)N2CCN(C)CC2)c2ccccc21	-13.3%	0.0%	9.8%	-27.2%	8.7%	2.7
CCn1ccnc1CN1CCc2c([nH]c3ccccc23)C1CC(C)C (stereo not drawn)	-44.6%	10.3%	?	?	16.4µM*	-4.3
O=C(c1cnn2c(C(F)F)cc(-c3ccccc3)nc12)N1CCc2ccccc21	0.0%	-11.7%	-1.3%	18.4µM*	?	51.0
CCN1C(C(=O)c2ccccc2)=C(OC(=O)c2ccc(OC)cc2)c2ccccc2S1(=O)=O	-35.6%	.	?	4.61µM*	6.51µM*	.
O=C(Nc1ccccc1Cl)c1cc(S(=O)(=O)N2CCCCC2)ccc1N1CCOCC1	-44.8%	-2.3%	-25.9%	?	23.1µM*	-22.9
CCOc1ccc2[nH]c3c(NCCO)ncnc3c2c1	0.2%	9.1%	-21.6%	-13.9%	0.8%	-25.8
Cc1ccc(NC(=O)Nc2nnc(N(C)Cc3ccccc3)s2)c(C)c1	-11.9%	.	-4.2%	-22.7%	?	.
Cc1ccc(N(C)S(=O)(=O)c2cccc(C(=O)NCC(c3ccco3)N3CCCC3)c2)cc1 (stereo not drawn)	-24.6%	4.5%	-14.6%	?	?	?
Cc1cnn(C(=O)c2cc(-c3ccccc3)nc3ccccc23)c1	10µM*	-2.2%	?	-17.9%	-6.9%	4.3
CCc1nnc(NC(=O)c2cc(S(=O)(=O)N3CCOCC3)ccc2N2CCCCC2)s1	1.2%	5.4%	-11.3%	0.8%	?	-70.4*
O=C(Nc1ccc(Cl)cn1)c1cnn2c1NC(=C1CC1)C=C2C(F)F	-4.0%	.	-0.5%	?	-19.4%	.
N[C@@H](Cc1ccccc1)C(=O)N1CCC(C(=O)N[C@@H](CCC(=O)O)C(=O)O)CC1	-10.9%	-5.0%	-7.8%	9.6%	-6.5%	0.8
O/N=C(/C[n+]1cccc(Br)c1)c1ccc2ccccc2c1	-26.8%	.	0.6%	?	12.6µM*	.
COCCOC(=O)c1[nH]c2c(c1C)C(=O)CC(c1cc(OC)c(OC)c(OC)c1)C2 (stereo not drawn)	-12.8%	1.7%	-7.7%	3.66µM*	2.91µM*	-21.4
CCC(C)c1ccc(NC(=S)NCCn2cc(Cl)cn2)cc1 (stereo not drawn)	-33.1%	1.6%	-23.2%	?	20.6µM*	?
COc1ccc(NC(=O)C2CCN(S(=O)(=O)c3ccc4[nH]c5c(c4c3)CCCCC5)CC2)cc1	-11.6%	.	0.0%	?	?	.
